Screening results: PubChem, National Center for Advancing Translational Sciences (NCATS)
A selection: hits, their analogues and other compounds. The true share with any hit is near 1.8%.
HEK293 tox – cytotoxicity counter-screen for GLP-1 receptor inverse agonists | HEK293 cAMP-luciferase reporter cells, luminescence, 24 h | Potency, µM (doses to about 38.3 µM), usual class: inhibitors | actives 0.13% (n = 410,000) | AID 624418;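 note: loss of luciferase light is scored as toxicity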
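Seeding density was 200 cells/uL; after overnight-length (12 h) culture, 23 nL compounds went on for 24 h at 37 °C. Readout used a luciferase detection reagent, luminescence taken after 12 min at room temperature.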
RGS4 inhibitor – inhibitors of human regulator of G protein signaling 4; Potency, µM (doses to about 114 µM), usual class: inhibitors; P49798; AID 504845; actives 0.039% (n = 390,000); Transcreener GDP fluorescence polarization, RGS4-accelerated GTP hydrolysis; note: nearly all actives have a fitted effect of over 75% in size
Target sequence (P49798 whole entry, looked up): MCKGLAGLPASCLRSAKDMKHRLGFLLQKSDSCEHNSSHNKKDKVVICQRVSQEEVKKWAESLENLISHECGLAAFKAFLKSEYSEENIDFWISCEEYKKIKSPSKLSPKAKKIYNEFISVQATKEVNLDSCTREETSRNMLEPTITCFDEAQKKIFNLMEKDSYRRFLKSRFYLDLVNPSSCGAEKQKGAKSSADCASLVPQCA
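MLSMR compounds (23 nl, pin-transferred) preincubated 10 min at room temperature with a 500nM (2x) first reagent, then RGS4 at 900nM (2x) plus Transcreener GDP mix added; fluorescence polarization (620/688 nm) read before and after 90 min at 30 °C.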
KAT2A inh – inhibitors of human GCN5L2 histone acetyltransferase. Q92830. GCN5L2 HAT assay, ThioGlo1 CoA-SH fluorescence. Potency, µM (doses to about 58.9 µM), usual class: inhibitors. actives 0.21% (n = 390,000). AID 504327
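qHTS, 1536-well. 20nM enzyme, pH 7.5 HEPES/EDTA/Tween-20 buffer; 15 min compound preinc., RT. Start: 75uM H3(1-25), 70uM AcCoA, 50uM ThioGlo1. Read Ex340/Em540 at t=0 (autofluorescence flag) and t=20 min.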
GLP1R ag – agonists of human GLP-1 receptor; Potency, µM (doses to about 45.6 µM), most hits filed as activators; P43220; HEK293 GLP-1R CRE-luciferase, luminescence, 4-6 h; cells express a hypersensitive GLP-1R form; actives 0.007% (n = 380,000)
Target sequence (P43220 whole entry, looked up): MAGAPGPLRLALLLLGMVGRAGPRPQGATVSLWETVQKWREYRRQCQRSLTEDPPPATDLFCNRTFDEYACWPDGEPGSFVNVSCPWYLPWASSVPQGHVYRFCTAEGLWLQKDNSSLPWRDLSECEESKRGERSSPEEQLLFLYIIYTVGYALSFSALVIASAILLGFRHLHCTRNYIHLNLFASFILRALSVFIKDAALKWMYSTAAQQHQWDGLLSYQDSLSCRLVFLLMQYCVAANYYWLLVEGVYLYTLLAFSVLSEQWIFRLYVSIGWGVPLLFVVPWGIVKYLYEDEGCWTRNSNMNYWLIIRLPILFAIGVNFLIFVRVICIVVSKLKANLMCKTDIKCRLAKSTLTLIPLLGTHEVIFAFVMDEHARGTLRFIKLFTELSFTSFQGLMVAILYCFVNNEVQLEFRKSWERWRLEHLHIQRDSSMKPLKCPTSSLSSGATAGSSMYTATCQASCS
GLP-1R inv ag – inverse agonists of human GLP-1 receptor. P43220. HEK293 GLP-1R CRE-luciferase, luminescence, 24 h; GLP-1R form is constitutively active. Potency, µM (doses to about 38.3 µM), hits mostly inhibitors. actives 1.6% (n = 410,000). AID 624417; note: nearly all actives have a fitted effect of over 55% in size
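Using stably transfected HEK293 (constitutively active GLP-1R, cAMP-luciferase reporter), compounds were incubated 24 hr and luciferase measured by luminescence.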
PTHR1 ag – PTHR1 (human) receptor agonism; HEK293 GP2 PTHR1 cells, GloSensor cAMP luminescence, 1 h; Potency, µM (doses to about 115 µM), hits mostly activators; actives 0.075% (n = 410,000); AID 743266; note: nearly all actives have a fitted effect of over 55% in size
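HEK-293-derived GP2 cells expressing PTHR1 and a GloSensor cAMP reporter, 3,000/well, plated overnight, given luciferin plus IBMX (each 0.5 mM as added) for 1 h at 37 °C, then compound for 1 h at 37 °C. Luminescence was read after 15 min at room temperature.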
Hits are given with their value; – = inactive; ? = inconclusive; · = not tested or not shown; ! = a repeat was not active; [ ] = remark or other dose. Calls come from the whole dose curve; as a rule, active = well fitted curve in the direction sought with a large enough effect; inconclusive = small, poorly fitted or top-dose-only effect, or another doubt; inactive = no such curve, though single readings can be large; an effect the other way counts as inactive or inconclusive.

SMILES | HEK293 tox | RGS4 inhibitor | KAT2A inh | GLP1R ag | GLP-1R inv ag | PTHR1 ag
CCOc1ccc(OCc2ccc(C(=O)NN=Cc3ccc[nH]3)cc2)cc1 | 2.24µM | – | – | – | ? | –
CCc1cccc(C)c1NC(=O)Cn1cc2c(n1)CCCCC2 | – | – | – | · | ? | –
O=C(CC1CCCC1)Nc1ccc(Cl)c(S(=O)(=O)N2CCOCC2)c1 | – | – | – | – | 8.9µM | –
COc1ccc(-c2[nH]c(-c3ccc(C)cc3)nc2SCC(=O)NC2CCCC2)cc1 | ? | – | – | – | 10µM | –
O=C(O)c1cc(O)c2c(c1)[C@@H]([C@H]1c3cc(C(=O)O)cc(O)c3C(=O)c3c(O[C@@H]4O[C@H](CO)[C@@H](O)[C@H](O)[C@H]4O)cccc31)c1cccc(O[C@@H]3O[C@H](CO)[C@@H](O)[C@H](O)[C@H]3O)c1C2=O | – | – | 0.63µM | – | – | –
CCOC(=O)/C(=N/Nc1ccccc1OC)N1CCCc2ccccc21 | – | – | – | – | ? | –
CN1CCN(CC(=O)N2c3ccccc3C(C)(c3ccccc3)CC2(C)C)CC1 (stereo not given) | – | – | – | – | 10µM | –
Cc1nc([N+](=O)[O-])c(Br)n1CC(=O)c1ccc(Cl)cc1 | – | – | – | – | ? | –
COc1ccc(CN2CSC(=S)N(Cc3ccc(OC)cc3)C2)cc1 | – | – | – | – | ? | –
COc1ccc(C(=O)NNC(=O)c2cccs2)cc1S(=O)(=O)N1CCOCC1 | – | – | – | – | – | –
C[n+]1ccc(/C=C/c2ccc3ccccc3c2)cc1 | · | · | 28.2µM | · | · | ·
Cc1ccc(-c2onc(C)c2C)cc1S(=O)(=O)N1c2ccccc2CC1C (stereo not given) | – | – | – | · | 10µM | –
CC1=CC(C)(C)N(C(=O)CSc2nnc(N)s2)c2c(C)cc(C)cc21 | – | – | 3.98µM | – | – | –
Cc1cc(-c2ccc(N=Nc3c(S(=O)(=O)O)cc4cc(S(=O)(=O)O)cc(N)c4c3O)c(C)c2)ccc1N=Nc1c(S(=O)(=O)O)cc2cc(S(=O)(=O)O)cc(N)c2c1O | · | · | 11µM | – | · | ·
O=C(c1cccs1)N1CCN=C1SCc1cccnc1 | – | – | – | – | – | ?
COc1ccc(NC(=O)CSc2nc3ccccc3c(=O)n2CCCC(=O)NCC2CCCO2)c(OC)c1 (stereo not given) | – | – | – | – | – | –
Cc1ccc(NC(=O)c2cc(S(=O)(=O)NCCC3=CCCCC3)ccc2F)cc1F | – | – | – | – | 2µM | –
O=C(Nc1ccc(Br)cc1)c1ccc(F)c(S(=O)(=O)N2CCc3ccccc32)c1 | – | – | – | · | 4.5µM | –
CCn1cc2nc(SCc3ccc(C)cc3)n(CCc3ccccc3)c(=O)c2n1 | – | – | – | · | ? | –
CCOC(=O)C(=O)N/N=C/c1ccc(F)cc1 | – | – | – | – | – | –
O=S(=O)(c1cccs1)N1CCN(CC(O)COC2CCCc3ccccc32)CC1 (stereo not given) | – | – | – | – | ? | –
O=C(O)c1cccc(CN2C(=O)SC(Nc3ccccc3)C2=O)c1 (stereo not given) | – | – | – | – | – | –
O=C(Cc1ccc(NC(=O)N2CCCCc3ccccc32)cc1)Nc1ccccc1Br | – | – | – | · | 3.2µM | –
NNC(=O)Nc1cccc(C(F)(F)F)c1 | – | – | – | – | – | –
CCC(C)n1c(-c2cccc(S(=O)(=O)N3CCOCC3)c2)n[nH]c1=S (stereo not given) | – | – | – | – | – | –
SMILES | HEK293 tox | RGS4 inhibitor | KAT2A inh | GLP1R ag | GLP-1R inv ag | PTHR1 ag
COc1ccc(CN2C[C@@H](CO)O[C@@H](n3cnc4c(NCc5ccc(F)cc5)ncnc43)C2)cc1 | – | · | · | – | – | –
COc1ccc(C(=O)C2CCCN(Cc3ccc4nonc4c3)C2)c(OC)c1 (stereo not given) | – | – | – | – | 10µM | –
NS(=O)(=O)c1ccc(CCNC(=O)c2cc(-c3ccc(Br)cc3)nc3ccccc23)cc1 | 11µM | – | – | – | ? | –
Cc1cc(=O)c2c(O)c3c(O)cc(O)c4c5c(O)cc(O)c6c(O)c7c(=O)cc(C)c8c1c2c(c34)c(c65)c78 | · | – | 17.8µM | · | · | ·
COc1ccc(S(=O)Cc2ccc(C(=O)N3CCN(c4cccc(C)c4C)CC3)o2)cc1 (stereo not given) | – | – | – | – | 7.1µM! | –
N#C/C(=C\c1ccc(O)c(O)c1)C(=O)Nc1ccccc1 | – | ? | – | – | – | –
O=C(Nc1ncccn1)c1ccc(Cl)c([N+](=O)[O-])c1 | – | – | – | – | ? | 50µM
CCn1cc(C(=O)N2CCN(c3cccc(C)c3C)CC2)c2cc(OC)c(OC)cc2c1=O | – | – | – | – | – | –
CCNC(=O)C(=O)c1c(-c2ccccc2)[nH]c2ccccc12 | – | – | – | – | – | –
CCc1c(C#N)c(SCc2c(C)noc2C)nc2c1C(=O)CC(C)(C)C2 | – | – | – | – | 8.91µM | –
O=C(NCC(c1ccc(F)cc1)N1CCOCC1)c1ccc(OCc2ccccc2)cc1 (stereo not given) | – | – | – | – | 10µM | –
COc1cccc(NC(=O)C(NCC2CCCCC2)c2ccccc2)c1 (stereo not given) | – | – | –[0.501 µM] | – | 10µM | –
COc1ccc(NS(=O)(=O)c2cccc(NC(=O)c3ccc(S(=O)(=O)N4CCCCCC4)cc3)c2)cc1 | – | – | – | – | 7.9µM | –
CCCCCn1c(C)c2c(OCC)cccc(=O)c2c1C | – | – | – | – | 10µM | –
COc1ccc(N2CCN(C(CNC(=O)C(=O)NCCC3=CCCCC3)c3ccco3)CC2)cc1 (stereo not given) | ? | – | – | – | 10µM | –
COc1ccc(C(=O)NC(=S)Nc2ccc(CN3CCCCC3)cc2)cc1Cl | ? | – | – | – | 8.9µM | –
Cc1cc(C)c(OCC(=O)OCC(=O)NCc2ccco2)c(C)c1 | – | · | · | – | – | –
COC(=O)c1ccc(CNC(=O)c2ccccc2C(=O)NCC2(CBr)OCCO2)cc1 | – | · | · | – | – | –
CC(=O)N1CCCC(C(=O)c2ccc3c4c(cccc24)CC3)C1 (stereo not given) | – | – | ? | – | – | –
Cc1onc(-c2ccccc2Cl)c1C(=O)Oc1ccc(Br)cc1 | – | – | – | · | – | –
CCOC(=O)c1c(-c2ccccc2)csc1NC(=O)c1cc(-c2cccc(Cl)c2)on1 | – | ? | – | · | – | –
CCCCCCCCN1C(=O)[C@H](CC(=O)NCc2ccccc2)C[C@@]2(C(=O)OCC)CCCC=C12 | – | · | · | – | ? | –
